# This is part of a sample that, as a whole, favours compounds with a hit. Of some 83,000 tested, about 20% had one in any assay.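 Interpretation: 100, growth as untreated; towards 0, rising growth inhibition; 0, no net growth; 0 to -100, cell death. Compounds scoring below 10 were considered active.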 A number with no mark means an inactive call. Activity calls are given as the source filed them.
# System: RPMI-8226 leukemia
# Assay: NCI-60 one-dose screen, 48 h (100 = growth as untreated, 0 = no growth, -100 = all killed)
# Conditions: 10 µM unless noted
# Protocol: Growth inhibition of the RPMI-8226 human tumor cell line is measured as a screen for anti-cancer activity. Cells are grown in 96 well plates and exposed to the test compound for 48 hours. Compounds are tested at a single concentration, which is 10^-5 M for most compounds. The reported endpoint is percent growth (GI% or GIPRCNT), where numbers from 0 - 100% represent growth inhibition, and numbers from -100% - 0 represent cell death. For example, a value of 40 represents 60% growth inhibition. A value of 0 means no net growth occurred over the course of the experiment. A value of -40 indicates 40% of cells at the beginning of the experiment died by the end of the experiment. A value of -100 means all cells are dead at the end of the experiment.
# NCI-60 Human Tumor Cell Lines Screen was performed using the standard one-dose NCI protocol, which is described in more detail at https://dtp.cancer.gov/discovery_development/nci-60/default.htm.
# Compounds with GIPRCNT values below 10 were considered active. Activity score was based on GIPRCNT using the following formula: […]
# Score is 0 for GIPRCNT values of 100 or above, 50 for GIPRCNT values of 0, and 100 for GIPRCNT values of -100.
row,SMILES,growth
1,ClCCN(CCCl)c1ccc(/C=N\N=C\c2ccc(N(CCCl)CCCl)cc2)cc1,39.8%
2,COc1cc2c(=O)n(C3CCCCCCC3)c3c4cc[nH]c4ncc3c2cc1OC,50.1%
3,Oc1ccc2c3c1OC1[C@@H](O)CC[C@@]4(O)[C@@H](C2)N(CC2CCC2)CC[C@]314 (stereo not given in full),103%
4,COC(=O)CC12CC(NC(=O)c3csc([C@@H](C[C@H](C(C)C)N(C)C(=O)[C@@H](NC(=O)[C@H]4CCCCN4C)C(C)C)OC(C)=O)n3)(C1)C2,24.4%
5,O=[N+]([O-])c1ccc([Se]C2CCCCC2Cl)c([N+](=O)[O-])c1 (stereo not given),82.8%
6,CCOC(=O)C(Cc1ccc(N(CCCl)CCCl)cc1)NC(=O)C(CC(C)C)NC(C)=O (stereo not given),21%
7,CC(=O)O[C@H]1C(=O)[C@@]2(C)[C@H]([C@H](OC(=O)c3ccccc3)[C@]3(O)C[C@H](OC(=O)[C@H](OC(=O)OC[C@H]4COC(C)(C)O4)[C@@H](NC(=O)c4ccccc4)c4ccccc4)C(C)=C1C3(C)C)[C@]1(OC(C)=O)CO[C@@H]1C[C@@H]2O,6.27% (active)
8,Cc1ccccc1NC(=NCCCN1CC1)Nc1ccccc1C,95.2%
9,N#CCCNc1ccccc1,95.2%
10,O=C1C2CC=CCC2C(=O)N1SC(Cl)(Cl)Cl (stereo not given),33.1%
11,COC(=O)C12CC(NC(=O)c3csc([C@@H](C[C@H](C(C)C)N(C)C(=O)[C@@H](NC(=O)[C@H]4CCCCN4C)C(C)C)OC(C)=O)n3)(C1)C2,17.8%
12,C/C(Cc1ccc(Cl)cc1)=C(\c1ccc(OCCN2CCOCC2)cc1)c1ccc(OC(=O)Cc2ccccc2)cc1,84%
13,COc1ccc(C2=CC(c3ccc(OC)c(OC)c3)c3c(c4ccccc4oc3=O)O2)cc1OC (stereo not given),-48.5% (active)
14,CCCCCCCC[n+]1ccc2ccccc2c1,13.8%
15,O=C(Nc1ccc(Cl)cc1)Nc1nccs1,5.61% (active)
16,O=C(O)C(O)C(O)C1[O][Sb]([c]2ccc([N+](=O)[O-])cc2)[O]C1CO (stereo not given),99.2%
17,CCOC(=O)[C@@H](C)C[C@H](Cc1ccccc1)NC(=O)c1csc([C@@H](C[C@H](C(C)C)N(C)C(=O)[C@H](CCC(C)C)NC(=O)[C@H]2CCCCN2C)OC(C)=O)n1,12.6%
18,CC(=O)OC1C(OC/C2=C/C3[C@@H](C(C)C)CC=C(C)[C@@H]3CC(OC(=O)/C=C/c3cn(C)cn3)[C@]3(C)C=C[C@@]2(O)O3)OCC(O)C1O (stereo not given in full),4.84% (active)
19,O=[N+]([O-])/C=C\c1ccc(Cl)c(Cl)c1,-2.51% (active)
20,O=C(c1ccccc1O)c1[nH]c(Cl)c(Cl)c1-n1c(C(=O)c2ccccc2O)cc(Cl)c1Cl,-30.1% (active)

row,SMILES,growth
1,CCCCCCC(=O)NC1=C(N2CC2)C(=O)C(NC(=O)CCCCCC)=C(N2CC2)C1=O,56.1%
2,CCC1CC(O)c2c(O)c3c(c(O)c2C1O)C(=O)c1cccc(O)c1C3=O (stereo not given) (tested in a mixture with another compound),-35.8% (active)
3,O=C(O)C1C(C(=O)O)C2(Cl)C(Cl)=C(Cl)C1(Cl)C2(Cl)Cl.[Hg] (stereo not given),84%
4,CCCCN1CCCC[C@@H]1C(=O)N[C@H](C(=O)N(C)[C@H](C[C@@H](OC(C)=O)c1nc(C(=O)NC2CCC(C(=O)OC)CC2)cs1)C(C)C)C(C)C (stereo not given in full),16.8%
5,CCOC(=O)[C@@H](C)C[C@H](Cc1ccccc1)NC(=O)c1csc([C@@H](C[C@H](C(C)C)N(C)C(=O)[C@@H](NC(=O)[C@H]2C[C@H](O)CCN2C)C(C)C)OC(C)=O)n1,5.82% (active)
6,CN(C)CC(C(=O)Cc1ccccc1)c1ccccc1 (stereo not given),-4.6% (active)
7,COc1ccc(/C(C)=C(\c2ccc(OCCN3CCOCC3)cc2)c2ccc(OC(=O)Cc3ccccc3)cc2)cc1,84.6%
8,c1ccc(CSC(c2ccccc2)c2ccccc2)cc1,94.2%
9,COC(=O)[C@@H](C)C[C@H](Cc1ccc(F)cc1)NC(=O)c1csc([C@@H](C[C@H](C(C)C)N(C)C(=O)[C@@H](NC(=O)[C@H]2CCCCN2C)C(C)C)OC(C)=O)n1,17.4%
10,Cc1ccc(C(Cc2ccccc2)NCCO)cc1 (stereo not given),92%
11,COc1ccc(N(CC(=O)NCCC[Te]c2ccccc2)C(=O)CCSC2=C(C)C(=O)c3ccccc3C2=O)cc1,-40.9% (active)
12,C1CCC([PH+](C2CCCCC2)C2CCCCC2[PH+](C2CCCCC2)C2CCCCC2)CC1.O=C(C1[CH-]CCCC1)C1CCCC[N-]1.[Au] (stereo not given),-10.6% (active)
13,CC(C)=CC1C(C(=O)OCc2cccc(Oc3ccccc3)c2)C1(C)C (stereo not given),91.7%
14,CCn1c2ccccc2c2cc(C(=O)c3cccc4c3CCCN4)ccc21,112%
15,O=[As](O)(O)c1ccccc1[As](=O)(O)O,109%
16,Cn1cccc1C1CC(=O)N(CCC[Se]C#N)C1=O (stereo not given),64.4%
17,CC1(C)N=C(N)N=C(N)N1c1ccc(CCCCc2ccc(Cl)c(S(=O)(=O)F)c2)c(Cl)c1,-24.2% (active)
18,CC[C@H](C)[C@H](NC(=O)c1cccn1C)C(=O)N(C)[C@H](C[C@@H](OC(C)=O)c1nc(C(=O)N[C@@H](Cc2ccccc2)C[C@H](C)C(=O)OC)cs1)C(C)C,18.6%
19,CC(=O)[O][Hg][O]C(C)=O,90.1%
20,O=C(CC1(O)C(=O)N(Cc2ccccc2)c2ccccc21)c1ccc(C(=O)NCC2CCC3(CC2)OOC2(CCCCC2)OO3)cc1 (stereo not given),-26.7% (active)

# — PubChem BioAssay (NCI)
